Among the data in PubChem BioAssay (NCI) are growth values, retold here.

“And” between values parts separate entries of the source, which are not always exact repeats. Equal values may be shown once. The panel holds about 83,000 compounds, 20% with a hit somewhere; the sample as a whole holds those more often.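 For each line, cells grew in 96-well plates with the test compound present at a single concentration for 48 hours.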 The source made the active and inactive calls. The calls were made as follows: active = growth percent below 10; inactive = the rest.

Some test systems named below: HT29 colon; SNB-75 CNS; SNB-19 CNS; U251 CNS; PC-3 prostate; SK-MEL-5 melanoma; UACC-62 melanoma; LOX IMVI melanoma; SK-MEL-28 melanoma; SK-MEL-2 melanoma; EKVX NSCLC; SN12C renal; TK-10 renal; ACHN renal; CAKI-1 renal; A498 renal; CCRF-CEM leukemia; MOLT-4 leukemia; UO-31 renal.
Common to all, as to experiment: NCI-60 one-dose screen, 48 h (100 = growth as untreated, 0 = no growth, -100 = all killed)
Holding throughout (conditions): 10 µM unless noted

In the case of `CC1=NN(c2ccccc2)C(=O)C1C(=O)c1ccccc1` (stereo not given), the growth in the assay on HT29 colon is 107% (inactive); in the assay on SNB-75 CNS, 103% (inactive); in the assay on SNB-19 CNS, 95.1% (inactive); with U251 CNS, 94.4% (inactive); in the assay with PC-3 prostate, 87.9% (inactive); in the assay with SK-MEL-5 melanoma, 99.1% (inactive). For the same molecule, the growth with UACC-62 melanoma was 99.2% (inactive); in the assay with LOX IMVI melanoma, 96.9% (inactive); in the assay on SK-MEL-28 melanoma, 101% (inactive); with SK-MEL-2 melanoma, 96.6% (inactive); in the assay on EKVX NSCLC it was 95% (inactive); in the assay on SN12C renal it was 108% (inactive). Besides, the growth in the assay with TK-10 renal is 107% (inactive); in the assay with ACHN renal, 99.4% (inactive); with CAKI-1 renal it was 95.9% (inactive); in the assay on A498 renal it was 92.4% (inactive); in the assay on CCRF-CEM leukemia, 88.4% (inactive); with MOLT-4 leukemia, 95.8% (inactive).
As to `COc1ccc(/C(C#N)=C/c2ccccn2)cc1`, the growth with HT29 colon was 106% (inactive) and 103% (inactive); in the assay on SNB-75 CNS, 99.2% (inactive) and 105% (inactive); in the assay on SNB-19 CNS, 97.9% (inactive) and 106% (inactive); in the assay on U251 CNS it was 97.9% (inactive) and 101% (inactive); in the assay on PC-3 prostate it was 104% (inactive) and 101% (inactive); with SK-MEL-5 melanoma, 94.9% (inactive) and 99.9% (inactive). For the same molecule, the growth with UACC-62 melanoma was 93.8% (inactive) and 114% (inactive); in the assay on LOX IMVI melanoma it was 99.7% (inactive) and 115% (inactive); with SK-MEL-28 melanoma it was 107% (inactive) and 139% (inactive); in the assay with SK-MEL-2 melanoma it was 103% (inactive) and 117% (inactive); in the assay on EKVX NSCLC it was 90.1% (inactive) and 99.5% (inactive); in the assay on SN12C renal, 101% (inactive) and 115% (inactive). For the same molecule, the growth in the assay on TK-10 renal is 104% (inactive) and 117% (inactive); in the assay on ACHN renal it was 108% (inactive) and 109% (inactive); in the assay on CAKI-1 renal, 101% (inactive) and 126% (inactive); in the assay on A498 renal, 93.2% (inactive) and 122% (inactive); in the assay on CCRF-CEM leukemia, 93% (inactive) and 102% (inactive); in the assay with MOLT-4 leukemia, 96.7% (inactive) and 103% (inactive).
`COc1ccc2nc(N/N=C/c3ccc(C)s3)cc(C)c2c1`: the growth in the assay with UACC-62 melanoma is -97.7% [100 µM] (active) and -100% [100 µM] (active); in the assay with TK-10 renal it was -94.1% [100 µM] (active) and -97.3% [100 µM] (active).
For `CCCCCN(CCCCC)CC(O)c1cc2c(c3ccccc13)CCCC2` (stereo not given), the growth is 15.4% (inactive) and 16.2% (inactive) in the assay with HT29 colon; 86.9% (inactive) and 70.7% (inactive) in the assay on SNB-75 CNS; 88.3% (inactive) and 83.6% (inactive) in the assay on SNB-19 CNS; 63% (inactive) and 62% (inactive) in the assay with U251 CNS; 35.7% (inactive) and 57.9% (inactive) with PC-3 prostate; 61.1% (inactive) and 36.3% (inactive) in the assay with SK-MEL-5 melanoma. Moreover, the growth was 25.4% (inactive) and 58.2% (inactive) in the assay with UACC-62 melanoma; 43.1% (inactive) and 40.8% (inactive) in the assay with LOX IMVI melanoma; 89.1% (inactive) and 57.1% (inactive) with SK-MEL-28 melanoma; 79.1% (inactive) and 97.2% (inactive) in the assay with SK-MEL-2 melanoma; 77.9% (inactive) and 46% (inactive) in the assay with EKVX NSCLC; 72.1% (inactive) and 75.1% (inactive) in the assay on SN12C renal. The growth with UO-31 renal was 39.7% (inactive) and 44.7% (inactive); in the assay on ACHN renal, 55.8% (inactive) and 49% (inactive); with A498 renal, 108% (inactive) and 39.3% (inactive); with CCRF-CEM leukemia it was 52.9% (inactive) and 57.2% (inactive); in the assay on MOLT-4 leukemia it was 41.7% (inactive) and 61.7% (inactive).
On to `Cc1ccc(-c2noc(C)n2)cc1`, for which the growth was 98.3% (inactive) in the assay with HT29 colon; 85.9% (inactive) in the assay with SNB-75 CNS; 105% (inactive) in the assay on SNB-19 CNS; 97.9% (inactive) in the assay with PC-3 prostate; 99.7% (inactive) in the assay with SK-MEL-5 melanoma; 105% (inactive) with UACC-62 melanoma. For the same molecule, the growth in the assay on LOX IMVI melanoma was 99.7% (inactive); in the assay on SK-MEL-28 melanoma, 110% (inactive); in the assay on SK-MEL-2 melanoma it was 120% (inactive); with SN12C renal, 102% (inactive); in the assay on UO-31 renal, 84% (inactive); with TK-10 renal it was 107% (inactive). Further, the growth was 105% (inactive) with ACHN renal; 94.5% (inactive) in the assay with CAKI-1 renal; 80.8% (inactive) in the assay with A498 renal; 103% (inactive) in the assay with CCRF-CEM leukemia; 90.5% (inactive) in the assay with MOLT-4 leukemia.
In the case of `COc1ccc(Cn2c(NCCN=C(N)N)nc(=O)n(Cc3ccc(F)cc3)c2=O)cc1`, the growth with HT29 colon was 101% (inactive) and 100% (inactive); with SNB-75 CNS, 55.1% (inactive) and 22.7% (inactive); in the assay with SNB-19 CNS it was 77.6% (inactive) and 78.7% (inactive); in the assay with U251 CNS, 81.7% (inactive); in the assay with PC-3 prostate it was 83% (inactive) and 87.1% (inactive); in the assay with SK-MEL-5 melanoma, 98.7% (inactive) and 99.9% (inactive). Also, the growth was 112% (inactive) and 98.4% (inactive) in the assay on UACC-62 melanoma; 96.2% (inactive) with LOX IMVI melanoma; 103% (inactive) and 97.9% (inactive) in the assay with SK-MEL-28 melanoma; 101% (inactive) with SK-MEL-2 melanoma; 91.4% (inactive) and 68.8% (inactive) in the assay on SN12C renal; 103% (inactive) and 104% (inactive) with TK-10 renal. The growth in the assay on ACHN renal is 97.7% (inactive) and 102% (inactive); in the assay with CAKI-1 renal, 95.2% (inactive) and 86.5% (inactive); with A498 renal, 92.1% (inactive) and 97.1% (inactive); in the assay with CCRF-CEM leukemia, 93.1% (inactive) and 87.4% (inactive); in the assay with MOLT-4 leukemia, 84.6% (inactive) and 88.4% (inactive).
For the molecule `CCOC(=O)c1cc(C)nc2c1c(=O)n(-c1ccccc1)c(=O)n2CCCCN1CCN(c2ncccn2)CC1`, the growth in the assay on UACC-62 melanoma was 97.1% [100 µM] (inactive) and 82.3% [100 µM] (inactive).
As to `Cc1ccc(/C=N/Nc2nncc3ccccc23)s1`, in the assay with UACC-62 melanoma, the growth is 6.4% [100 µM] (active) and 1.47% [100 µM] (active).
Regarding `O=C(O)c1cc(C(=O)O)cc([N+](=O)[O-])c1`, the growth in the assay with HT29 colon is 105% (inactive); in the assay with SNB-19 CNS, 106% (inactive); in the assay with U251 CNS it was 100% (inactive); with PC-3 prostate it was 96.4% (inactive); with SK-MEL-5 melanoma, 104% (inactive); in the assay with UACC-62 melanoma, 105% (inactive). Also, the growth was 97.4% (inactive) in the assay with LOX IMVI melanoma; 118% (inactive) in the assay on SK-MEL-28 melanoma; 102% (inactive) with SK-MEL-2 melanoma; 106% (inactive) in the assay on EKVX NSCLC; 107% (inactive) in the assay with SN12C renal; 91.3% (inactive) in the assay with UO-31 renal. Moreover, the growth in the assay with TK-10 renal was 102% (inactive); in the assay with ACHN renal, 105% (inactive); with CAKI-1 renal it was 96.2% (inactive); in the assay with A498 renal, 103% (inactive); in the assay with CCRF-CEM leukemia, 94.9% (inactive); with MOLT-4 leukemia, 98.4% (inactive).
Regarding `CC1CC(=O)N(N(C)C)C2(C#N)C(=O)N=C(N)C12C#N` (stereo not given), the growth in the assay with UACC-62 melanoma was -84.2% [100 µM] (active) and -92.9% [100 µM] (active).
